# “And” between values parts separate entries of the source, which are not always exact repeats. Equal entries are not always repeated. The campaign covered roughly 16,000 compounds. About 5,700 (36%) were called active. Inconclusive results (about 24%) are left out. Some of the results follow. A number with no mark means an inactive call. The call rests on the fitted dose curve; in most records, active means well fitted curve in the direction sought with a large enough effect; inconclusive means small, poorly fitted or top-dose-only effect, or effect the other way; inactive means no such curve, though single readings can be large or run the other way.
# Target: Cytochrome P450 1A2 (Homo sapiens) (UniProt P05177)
# Sequence (P05177 whole entry, looked up): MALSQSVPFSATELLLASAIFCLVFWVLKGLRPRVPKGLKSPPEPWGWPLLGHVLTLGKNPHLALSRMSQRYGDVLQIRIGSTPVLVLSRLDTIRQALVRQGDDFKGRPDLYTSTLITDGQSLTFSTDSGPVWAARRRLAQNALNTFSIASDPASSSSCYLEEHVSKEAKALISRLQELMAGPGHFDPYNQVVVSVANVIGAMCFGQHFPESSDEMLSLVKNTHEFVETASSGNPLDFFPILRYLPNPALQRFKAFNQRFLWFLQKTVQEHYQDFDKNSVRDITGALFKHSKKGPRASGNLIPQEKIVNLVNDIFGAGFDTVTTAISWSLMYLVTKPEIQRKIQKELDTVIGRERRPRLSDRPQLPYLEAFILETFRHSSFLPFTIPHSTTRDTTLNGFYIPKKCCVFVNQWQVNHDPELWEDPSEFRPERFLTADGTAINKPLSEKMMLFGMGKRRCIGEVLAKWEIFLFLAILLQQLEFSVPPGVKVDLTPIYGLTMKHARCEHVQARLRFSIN
# Assay: Cytochrome panel assay with activity outcomes
# Conditions: recombinant CYP, pro-luciferin dealkylation, luminescence, p450-cyp1a2; series mostly up to 57.1 µM
# Experimental: The P450 gene superfamily is involved in the metabolism and clearance of xenobiotics. This assay used various human CYP P450 isozymes to measure the dealkylation of various pro-luciferin substrates to luciferin. The luciferin is then measured by luminescence after the addition of a luciferase detection reagent. Pro-luciferin substrate concentration in the assay was equal to its KM for its CYP P450 isozyme. Inhibitors and some substrates limit the production of luciferin, and decrease measured luminescence.
# NCGC Assay Protocol Summary:
# 1, Reagent, 2 uL, Isozyme and Pro-Luciferin
# 2, Library compounds, 23 nl, 40 uM to 0.24 nM dilution series
# 3, Controls, 23 nl, Isozyme specific inhibitor
# 4, Reagent, 2 uL, NADPH regeneration solution
# 5, Incubation time, 60 min, Isozyme specific temperature
# 6, Reagent, 4ul, Detection reagent
# 7, Incubation time, 20 min, Isozyme specific temperature
# 8, Detection, 1 sec, ViewLux luminescent read
# The luciferase-based P450-GloTM Screening Systems were obtained from Promega (Madison, WI) for CYP 1A2 (V9770), CYP 2C9 (V9790), CYP2 C19 (V9880), CYP 2D6 (V9890), and CYP 3A4 Luciferin-PPXE (V9910) and were adapted for 1,536-well microplates and an automated protocol. The control compounds furafylline for 1A2 (F124), sulfaphenazole for CYP 2C9 (S0758), ketoconazole for CYP 2C19 (K1003), quinidine for 2D6 (Q3625), and ketoconazole for 3A4 (K1003) were purchased from Sigma Aldrich (St. Louis, MO). Recombinant P450 enzymes were obtained from baculovirus constructs expressed in insect cells (BD/Gentest).
# Medium-binding white solid Kalypsys plates used. Mixtures kept on ice. 1A2: 10 nM 1A2, 100 uM Luc-ME, 100 mM KPO4; 2C9: 10 nM 2C9, 100 uM Luc-H, 25 mM KPO4; 2C19: 5 nM 2C19, 10 uM Luc-H EGE, 50 mM KPO4; 2D6: 5 nM 2D6, 30 uM Luc-ME EGE, 100 mM KPO4; 3A4: 10 nM, 25 uM Luc-PPXE. All amounts are reflected in their final concentration, working concentration is 2x.
# NADPH regeneration solution: 1.3 mM NADP+, 3.3 mM glucose-6-phosphate, 3.3 mM MgCl2, 0.4 U/mL glucose-6-phosphate dehydrogenase for all isozymes, 200 mM KPO4 for 3A4. Mixture prepared at RT but kept on ice during automated run.
# RT incubation in auxilliary plate hotel for 1A2, 2D6, and 3A4; 37C for 2C9 and 2C19.
# Keywords: P450, CYP1A2, CYP2C19, CYP2C9, CYP2D6, CYP3A4, Luciferase, MLSMR, MLSCN, NIH Roadmap, qHTS, NCGC
# On the % scale 0 is the no-effect control and ±100 the full control effect.
Compound,AC50,"activity, negative = inhibition"
CN(N=O)C(=O)N[C@H]1C(O)OC(CO)[C@@H](O)[C@H]1O (stereo not given in full),inactive,–
Cc1nccc2c1[nH]c1ccccc12,1.26 µM (active) and 631 nM (active),–
c1ccc2c(c1)OC[C@@H](C1=NCCN1)O2,inactive,–
NO,inactive,–
CSC([N-]/N=C/c1cccc(C)n1)=[S]=[Cu].CS[C@H]([S-])[N-]/N=C/c1cccc(C)n1,0.631 µM (active),–
c1ccc2nc(N3CCNCC3)ccc2c1,1.58 µM (active) and 1.26 µM (active) and 251 nM (active),–
COC(=O)[C@H](N)CCCN=C(N)N[N+](=O)[O-],inactive,–
O=C1c2cc([N+](=O)[O-])ccc2-c2ccc3c4ccc5c6c(ccc(c7ccc1c2c73)c64)C(=O)c1cc([N+](=O)[O-])ccc1-5,0.794 µM (active),–
CC[C@@H]1CN2CCc3cc(OC)c(OC)cc3[C@H]2C[C@@H]1C[C@@H]1NCCc2cc(O)c(OC)cc21,inactive,–
CCCCn1c(O)c(C(CC)=NCc2ccc(F)cc2)c(=O)[nH]c1=O,8.91 µM (active),–
CC(N)Cc1ccccc1Sc1ccc(O)cc1 (stereo not given),inactive,–
Cn1c(O)c(C(=N)COc2ccccc2)c(=O)n(C)c1=O,6.31 µM (active),–
CCCN(CCC)C(=O)Cc1c(-c2ccc(Cl)cc2)nc2c(Cl)cc(Cl)cn12,inactive,–
COC(=O)CN1CN(c2ccccc2)C2(CCN(Cc3ccc4ccccc4c3)CC2)C1=O,inactive,–
COc1cccc(-n2c(O)c(C=NCCN3CCOCC3)c(=O)[nH]c2=O)c1,inactive,–
CCCCCC[C@H]1C(=O)O[C@H](C)[C@H](NC(=O)c2cccc(NC=O)c2O)C(=O)O[C@@H](C)[C@H]1OC(=O)CC(C)C,inactive,–
C[N+]1([O-])[C@@H]2CC[C@H]1CC(OC(=O)[C@@H](CO)c1ccccc1)C2 (stereo not given in full),inactive,–
NC(N)=NCCN=C(N)N,–,-17.5% [at 11.4 µM]
Cc1cc(=O)n(-c2ccccc2)n1C,inactive,–
C(#CCN1CCCC1)CN1CCCC1,–,1.87% [at 25.6 µM]
CCOC(=O)c1[nH]c(C)c(C(=O)N2CCC3(CC2)OCCO3)c1C,inactive,–
CCC1(C)CC(=O)NC(=O)C1,inactive,–
NCCc1c[nH]c2ccc(C(N)=O)cc12,6.31 µM (active) and 1.26 µM (active),–

Compound,AC50,"activity, negative = inhibition"
C(=NC12CN3CN(CN(C3)C1)C2)c1cccs1,inactive,–
CCCCCCN=Cc1c(O)n(C)c(=O)n(C)c1=O,12.6 µM (active),–
CCCCCCCCCCCCCC(=O)O[C@H]1[C@@H](C)[C@@]2(O)[C@@H](C=C(CO)C[C@]3(O)C(=O)C(C)=C[C@@H]23)C2C(C)(C)[C@]21OC(C)=O (stereo not given in full),inactive,–
Cc1ccc(-c2nc3ccccc3c(=O)n2-c2ncccc2C)cc1,inactive,–
CC[C@H](CO)NC(=O)[C@@H]1C=C2c3cccc4c3c(cn4C)C[C@@H]2N(C)C1,inactive,–
CO[C@@H]([CH2][Hg])CN1C(=O)c2ccccc2S1(=O)=O.Cn1c(=O)c2nc[nH]c2n(C)c1=O,–,-22% [at 2.29 µM]
CCCN(CCC)[C@@H]1CCc2ccc(O)cc2C1,inactive,–
O=C(C[C@H](c1ccccc1)c1c(O)c2ccccc2oc1=O)c1ccccc1,–,-12.6% [at 2.29 µM]
C[N+](C)(C)[C@H](Cc1c[nH]c(=S)[nH]1)C(=O)O,–,-18.9% [at 11.4 µM]
CC(=O)Nc1ccccc1C(=O)OCc1ccc(C(=O)c2ccccc2)cc1,inactive,–
N[C@@H](CSC1c2ccccc2-c2ccccc21)C(=O)O,2.51 µM (active),–
CC1CN=C(Nc2cccc3ccccc23)S1 (stereo not given),2 µM (active),–
CCOC(=O)C1Cc2c([nH]c3ccccc23)CN1 (stereo not given),5.01 µM (active),–
C[C@@]12CC[C@H]3[C@@H](CCC4=C(O)C(=O)CC[C@]43C)[C@H]1CCC2=O,inactive,–
CCOC(C(=O)OCCCN(CC)CC)(c1ccccc1)c1ccccc1,inactive,–
O=C(CNS(=O)(=O)c1cccs1)N1CCC2(CC1)OCCO2,inactive,–
CC[N@+]1(C)CCC[C@@H](OC(=O)C(O)(c2ccccc2)c2ccccc2)C1,inactive,–
NCCc1ccc(S(=O)(=O)O)cc1[N+](=O)[O-],–,-6.66% [at 11.4 µM]
CN1C(=O)c2ccccc2Sc2ccc(C(=O)N3CCC4(CC3)OCCO4)cc21,inactive,–
CCNC[C@H](O)c1cccc(O)c1,inactive,–
CS(=O)(=O)Nc1ccc(Cc2noc(-c3ccc4[nH]cc(CCN)c4c3)n2)cc1,0.0316 µM (active),–
C[C@@]12CC[C@H]3[C@H](CC=C4C[C@@H](O)CC[C@@]43C)[C@@H]1CC[C@@H]2N(CCO)CCO,–,-4.6% [at 11.4 µM]

# — PubChem BioAssay AID1851 (National Center for Advancing Translational Sciences (NCATS), 2009)
